A selection: hits, their analogues and other compounds. The true share with any hit is near 2.5%.
Cruzain noTriton: blocks cruzain activity in detergent-free assay | hit rate 2.3% among 200,000 | P25779 | Potency, µM, inactives show max response, negative = inhibition, usual class: inhibitors | AID 1476 | purified cruzain, Z-FR-AMC fluorescence, no detergent;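 also: plate controls were enzyme without inhibitor for no effect and buffer without enzyme for full effect; nearly all actives have a fitted effect of over 40% in size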
Target sequence (P25779 123-467 limits assumed): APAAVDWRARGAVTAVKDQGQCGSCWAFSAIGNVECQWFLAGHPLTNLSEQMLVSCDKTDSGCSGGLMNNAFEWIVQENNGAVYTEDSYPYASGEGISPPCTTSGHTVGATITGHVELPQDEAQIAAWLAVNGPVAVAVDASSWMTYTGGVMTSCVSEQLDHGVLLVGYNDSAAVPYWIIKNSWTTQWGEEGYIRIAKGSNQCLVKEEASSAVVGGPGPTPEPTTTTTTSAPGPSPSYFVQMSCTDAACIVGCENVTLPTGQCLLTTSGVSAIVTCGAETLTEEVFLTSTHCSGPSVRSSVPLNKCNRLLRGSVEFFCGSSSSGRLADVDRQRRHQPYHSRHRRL
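Purified cruzain at 1.5 nM, pre-incubated 15 min with compound at room temperature in 100 mM sodium acetate pH 5.5, 5 mM DTT, 0.00005% Triton X-100. Reaction started with 2 uM Z-FR-AMC; AMC fluorescence increase over 60 s gives rate.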
Cruzain Triton: inhibitors of Trypanosoma cruzi cruzain with detergent | P25779 | purified cruzain, Z-FR-AMC fluorescence, 0.01% Triton | Potency, µM, for the others: max response, negative = inhibition, usual class: inhibitors | hit rate 0.43% among 200,000 | AID 1478;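 also: plate controls were neutral wells for no effect and buffer without enzyme for full effect; nearly all actives have a fitted effect of over 40% in size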
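Compounds were screened in titration against cruzain (1.5 nM) with 0.01% Triton X-100 to counter colloidal aggregation. Activity was the AMC fluorescence increase over 60 s after adding 2 uM Z-FR-AMC at pH 5.5.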
The depositor's hits bear a star; ? = inconclusive; ! = a repeat was not active. Calls follow the shape of the dose curve; as a rule, active = well fitted curve in the direction sought with a large enough effect; inconclusive = small, poorly fitted or top-dose-only effect, or another doubt; inactive = no such curve, though single readings can be large; an effect the other way counts as inactive or inconclusive. Potency is read from the fitted curve at half-maximal effect.

SMILES	Cruzain noTriton	Cruzain Triton
O=C(N/N=C/c1cccs1)c1n[nH]c2c1CCC2	1%	-4%
CCOC(=O)c1c(NC(=O)C2CCN(S(=O)(=O)c3cccs3)CC2)sc(C)c1C	-18%	-4%
Cc1ccc(C)c2nc3sc(C(=O)N4CCCc5ccccc54)c(N)c3cc12	3%	5%
O=C1N/C(=C/c2cccn2-c2ccc(F)cc2)C(=O)N1Cc1ccccc1F	?	-11%
O=C(Cn1c(=O)c2ccccc2n(CC(=O)Nc2ccc(Cl)cc2)c1=O)NCCc1ccccc1	13µM*	0%
O=C(CSc1nc2ccccc2n1Cc1ccc(F)cc1)N1CCN(c2ccc(F)cc2)CC1	-2%	-1%
Cc1ccc(S(=O)(=O)Oc2ccc(/C=C(/NC(=O)c3ccccc3)C(=O)Nc3ccccc3)cc2)cc1	13µM*	2%
COC(=O)c1ccccc1NC(=O)Cn1nc(C(F)(F)F)c2c1CCCC2	8%	-11%
COc1ccc(NC(=O)C(=O)N/N=C/c2cc(C)n(-c3cccc(Cl)c3Cl)c2C)c(OC)c1	13µM*	-4%
COc1cc(NC(=O)c2ccccc2)ccc1NC(=O)c1cc2ccccc2o1	3%	1%
CCOc1ccc2nc(/N=C/c3nc(-c4ccc(Br)cc4)oc3O)sc2c1	7.9µM*	2%
Cn1c(=O)c(C(=O)COC(=O)c2cc(C(F)(F)F)nc3ccccc23)c(N)n(Cc2ccccc2)c1=O	-12%	-4%
CCOC(=O)c1c(NC(=O)C(=O)N/N=C(\C)c2ccc(OC)cc2)sc2c1CCCCC2	-1%	-5%
CC[C@H](C)[C@@H](NC(=O)O[C@@H]1Cc2cc(Br)ccc2O[C@H]1c1cccc(OC)c1)C(=O)OC	2%	-2%
CN(C)c1ccc(CNC(=O)C2CCN(c3nnc(-n4cccc4)s3)CC2)cc1	-2%	-3%
COc1ccc(C)cc1NC(=O)C1CCCN(c2ncnc3onc(C)c23)C1 (stereo unspecified)	-8%	0%
COc1ccc(N2CCN(C(=O)CCc3c(C)nn(-c4ccc(N5CCCC5)nn4)c3C)CC2)cc1	-8%	-1%
Cc1cc(C)c(S(=O)(=O)NCCc2cc3cc(C)c(C)cc3[nH]c2=O)c(C)c1	-9%	-3%
CCc1ccc(C2=Nn3c(nnc3-c3cccs3)SC2)cc1	-8%	-10%
CN(C)c1cc(-c2cccc(NS(C)(=O)=O)c2)ncn1	16µM*	13µM*
CCN1/C(=C2\SC(=S)N(Cc3ccccc3)C2=O)Sc2ccccc21	10µM*	-8%
O=C(O)c1ccc(/C=N/NC(=O)c2cc(-c3cccs3)nc3ccccc23)cc1	13%	-10%
COC(=O)c1ccc(C(NC(=O)OCc2ccccc2)/C(=C/[C@@H](C)C(=O)N[C@@H](CO)Cc2ccccc2)c2cccnc2)cc1 (stereo partly specified)	?	0%
Cc1cnc(CNc2nc(-c3ccc(N(C)C)cc3)nc3ccccc23)cn1	12%	-8%
Cc1ccc2nc(N3CCN(c4cccc(C)c4C)CC3)c3nnnn3c2c1	4µM*!	-1%
SMILES	Cruzain noTriton	Cruzain Triton
CCOc1ccc(NC(=O)CSc2nnc(NC(=O)Nc3ccccc3)s2)cc1	14%	0%
O=C(Nc1cccc(F)c1)C1CC(=O)N(c2ccc(Br)cc2)C1 (stereo unspecified)	-4%	-7%
O=C(Nc1cc(Sc2ccccn2)cc([N+](=O)[O-])c1)c1cccc(Cl)c1	?	-7%
Cc1ccc(NC(=O)c2ccc(-c3ccccc3)s2)cc1	13µM*	-6%
Nc1ccc(-c2nc3c(Cl)c(N)ccc3[nH]2)cc1	32µM*	?
CCCCSc1nnc(-c2ccc(C)cc2)c2ccccc12	14%	-3%
CCCN(CCC)S(=O)(=O)c1ccc(C(=O)Nc2cccc(-c3nc4ccccc4[nH]3)c2)cc1	7.9µM*	-1%
COc1ccccc1NCc1nnc2n1CCCCC2	-6%	1%
Cc1cc(C)cc(OCCCn2c(-c3ccc(Cl)cc3)nc3ccccc3c2=O)c1	-2%	-2%
CCCCc1ccc(NC(=O)CSc2nnc3[nH]c(=O)cc(C)n23)cc1	-16%	0%
O=C(N/N=C/c1ccccc1Cl)c1[nH]c2ccc(Br)cc2c1-c1ccccc1	13µM*	-3%
O=[N+]([O-])c1cccc(-c2ccc(/C=N/n3c(-c4ccccc4)n[nH]c3=S)o2)c1	16µM*	-4%
c1ccc2c(Nc3nc(N4CCOCC4)c4ccccc4n3)cccc2c1	-8%	-8%
Cc1cn2c(=O)c(S(=O)(=O)NCc3ccccc3Cl)c(C)nc2s1	6%	0%
COc1ccc(OC)c2sc(NC(=O)c3ccc(Cl)s3)nc12	-7%	5%
Cc1cccc(N2CCN(C(=O)CN3C(=O)COc4ccc(S(=O)(=O)N5CCC(C)CC5)cc43)CC2)c1C	1%	0%
Cc1ccc(C)c(N2CCN(C(=O)c3ccc4nc(-c5ccco5)c(-c5ccco5)nc4c3)CC2)c1	0%	-3%
CN(C)c1ccc(Nc2nc3ccccc3n3nnnc23)cc1	16µM*	-8%
COc1cc2c(cc1NC(=O)COC(=O)[C@@H](NC(=O)c1ccccc1F)C(C)C)oc1ccccc12	?	-10%
Cc1ccc(C(=O)Nc2nc(-c3ccc([N+](=O)[O-])cc3)cs2)o1	-7%	-5%
COc1ccc(/C=N/NC(=O)c2ccco2)cc1Cn1nc(C)cc1C	-5%	-4%
Cc1cccc2c1N(C(=O)c1ccco1)C(C)(C)c1ssc(=S)c1-2	-12%	5%
COc1ccc(Cl)cc1NC(=O)c1c(C(=O)Nc2cccc(C)c2C)sc2nc(C)cc(=O)n12	1%	-6%
CCc1ccc(C(=O)COC(=O)C(NC(=O)C2CCC(C)CC2)C(C)C)cc1 (stereo unspecified)	-5%	-15%
COc1ccc(C2CC(c3ccccc3)=NN2C(=O)COC(=O)c2cccnc2Cl)cc1 (stereo unspecified)	16%	-7%
SMILES	Cruzain noTriton	Cruzain Triton
O=C(OCC(=O)N1CCc2ccccc21)c1cccc(S(=O)(=O)N2CCCc3ccccc32)c1	?	3%
CC(C)=CCSc1nnc([C@@H](N)Cc2c[nH]c3ccccc23)o1	1%	-9%
CCOC(=O)CC(=O)CSc1nc(N)c(C#N)c(-c2ccc(Cl)cc2)c1C#N	32µM*	-2%
O=C(Cn1cnc2c(oc3ccccc32)c1=O)Nc1ccc(F)cc1F	-15%	-9%
Cc1ccc(S(=O)(=O)ON2C(=O)c3cccc4cccc(c34)C2=O)cc1	5%	-11%
Cn1c(=O)c2c(nc(N/N=C/c3ccc(OC(=O)c4ccco4)cc3)n2Cc2ccc(F)cc2)n(C)c1=O	?	-15%

Compound activity from PubChem.
